# Results as given in the supplement of paper PMC10849652.
# Of roughly 8,800 targets only a part is listed; those with a hit were picked by preference. About 0.5% of all pairs of compound and target were hits.
# Compound: Cc1sc2c(c1C)C(c1ccc(Cl)cc1)=N[C@@H](CC(=O)OC(C)(C)C)c1nnc(C)n1-2
# Experiment: log2 fold change, soluble protein after heating vs DMSO (PISA); higher = thermal stabilisation; K562 lysate, 10 uM; active = over 0.2 and 3.5 SD of the protein, either way, in both replicates (recomputed)
# How it was run: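 Pellets of K562 cells were dounce-homogenised in PBS pH 7.4 with 1 mM MgCl2, and the crude extract was held at 1 mg/mL protein for a 30 min treatment with 10 μM compound. Aliquots were heated for 3 min over 48°C-58°C and pooled before NP-40 was added to 0.5% at 4°C. The supernatant from 21,000xg for 90 min was quantified by TMTpro 16plex LC-MS/MS with channel sums equalised. Values are reported from duplicates as log-two fold change in thermal stability relative to solvent controls.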
# Sequence of UniProt Q9H3M7 (Q9H3M7 whole entry, looked up): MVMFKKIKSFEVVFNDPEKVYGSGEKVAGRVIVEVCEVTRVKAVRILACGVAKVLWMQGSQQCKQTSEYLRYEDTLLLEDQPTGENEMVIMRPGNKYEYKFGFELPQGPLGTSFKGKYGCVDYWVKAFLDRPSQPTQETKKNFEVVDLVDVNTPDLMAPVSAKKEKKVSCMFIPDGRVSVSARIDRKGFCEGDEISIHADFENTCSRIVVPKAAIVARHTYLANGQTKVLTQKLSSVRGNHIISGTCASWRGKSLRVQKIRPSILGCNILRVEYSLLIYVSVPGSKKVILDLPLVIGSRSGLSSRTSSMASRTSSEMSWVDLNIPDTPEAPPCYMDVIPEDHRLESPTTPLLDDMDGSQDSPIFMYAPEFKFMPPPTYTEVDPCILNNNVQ
# Sequence of UniProt O43156 (O43156 whole entry, looked up): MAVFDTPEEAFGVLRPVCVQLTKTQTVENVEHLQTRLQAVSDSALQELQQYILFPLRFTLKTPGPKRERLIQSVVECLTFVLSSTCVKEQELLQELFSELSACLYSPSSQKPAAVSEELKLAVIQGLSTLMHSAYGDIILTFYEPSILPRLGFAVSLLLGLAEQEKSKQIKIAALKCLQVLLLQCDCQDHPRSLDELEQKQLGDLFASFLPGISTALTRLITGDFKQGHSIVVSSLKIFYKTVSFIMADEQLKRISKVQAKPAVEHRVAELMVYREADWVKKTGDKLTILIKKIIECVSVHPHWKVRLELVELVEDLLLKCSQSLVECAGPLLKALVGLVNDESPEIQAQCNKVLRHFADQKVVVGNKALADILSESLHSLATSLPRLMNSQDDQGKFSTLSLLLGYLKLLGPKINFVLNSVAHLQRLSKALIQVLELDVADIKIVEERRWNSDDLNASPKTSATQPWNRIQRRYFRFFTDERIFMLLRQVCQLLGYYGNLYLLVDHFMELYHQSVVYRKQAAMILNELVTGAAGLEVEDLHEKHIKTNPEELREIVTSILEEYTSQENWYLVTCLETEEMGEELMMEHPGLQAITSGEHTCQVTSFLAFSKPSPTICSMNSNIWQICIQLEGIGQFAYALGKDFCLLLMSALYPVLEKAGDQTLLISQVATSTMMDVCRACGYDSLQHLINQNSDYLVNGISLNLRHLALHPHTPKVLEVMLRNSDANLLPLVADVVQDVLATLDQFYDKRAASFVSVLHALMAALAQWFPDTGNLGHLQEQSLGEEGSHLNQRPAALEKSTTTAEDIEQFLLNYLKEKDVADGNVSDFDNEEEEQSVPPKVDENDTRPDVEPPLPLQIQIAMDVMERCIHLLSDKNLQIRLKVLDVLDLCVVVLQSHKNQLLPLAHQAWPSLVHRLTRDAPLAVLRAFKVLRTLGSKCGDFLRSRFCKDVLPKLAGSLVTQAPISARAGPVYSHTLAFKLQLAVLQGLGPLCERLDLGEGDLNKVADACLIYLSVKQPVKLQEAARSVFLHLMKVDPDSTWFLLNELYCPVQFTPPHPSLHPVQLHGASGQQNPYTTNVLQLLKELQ
# Sequence of UniProt Q07157 (Q07157 whole entry, looked up): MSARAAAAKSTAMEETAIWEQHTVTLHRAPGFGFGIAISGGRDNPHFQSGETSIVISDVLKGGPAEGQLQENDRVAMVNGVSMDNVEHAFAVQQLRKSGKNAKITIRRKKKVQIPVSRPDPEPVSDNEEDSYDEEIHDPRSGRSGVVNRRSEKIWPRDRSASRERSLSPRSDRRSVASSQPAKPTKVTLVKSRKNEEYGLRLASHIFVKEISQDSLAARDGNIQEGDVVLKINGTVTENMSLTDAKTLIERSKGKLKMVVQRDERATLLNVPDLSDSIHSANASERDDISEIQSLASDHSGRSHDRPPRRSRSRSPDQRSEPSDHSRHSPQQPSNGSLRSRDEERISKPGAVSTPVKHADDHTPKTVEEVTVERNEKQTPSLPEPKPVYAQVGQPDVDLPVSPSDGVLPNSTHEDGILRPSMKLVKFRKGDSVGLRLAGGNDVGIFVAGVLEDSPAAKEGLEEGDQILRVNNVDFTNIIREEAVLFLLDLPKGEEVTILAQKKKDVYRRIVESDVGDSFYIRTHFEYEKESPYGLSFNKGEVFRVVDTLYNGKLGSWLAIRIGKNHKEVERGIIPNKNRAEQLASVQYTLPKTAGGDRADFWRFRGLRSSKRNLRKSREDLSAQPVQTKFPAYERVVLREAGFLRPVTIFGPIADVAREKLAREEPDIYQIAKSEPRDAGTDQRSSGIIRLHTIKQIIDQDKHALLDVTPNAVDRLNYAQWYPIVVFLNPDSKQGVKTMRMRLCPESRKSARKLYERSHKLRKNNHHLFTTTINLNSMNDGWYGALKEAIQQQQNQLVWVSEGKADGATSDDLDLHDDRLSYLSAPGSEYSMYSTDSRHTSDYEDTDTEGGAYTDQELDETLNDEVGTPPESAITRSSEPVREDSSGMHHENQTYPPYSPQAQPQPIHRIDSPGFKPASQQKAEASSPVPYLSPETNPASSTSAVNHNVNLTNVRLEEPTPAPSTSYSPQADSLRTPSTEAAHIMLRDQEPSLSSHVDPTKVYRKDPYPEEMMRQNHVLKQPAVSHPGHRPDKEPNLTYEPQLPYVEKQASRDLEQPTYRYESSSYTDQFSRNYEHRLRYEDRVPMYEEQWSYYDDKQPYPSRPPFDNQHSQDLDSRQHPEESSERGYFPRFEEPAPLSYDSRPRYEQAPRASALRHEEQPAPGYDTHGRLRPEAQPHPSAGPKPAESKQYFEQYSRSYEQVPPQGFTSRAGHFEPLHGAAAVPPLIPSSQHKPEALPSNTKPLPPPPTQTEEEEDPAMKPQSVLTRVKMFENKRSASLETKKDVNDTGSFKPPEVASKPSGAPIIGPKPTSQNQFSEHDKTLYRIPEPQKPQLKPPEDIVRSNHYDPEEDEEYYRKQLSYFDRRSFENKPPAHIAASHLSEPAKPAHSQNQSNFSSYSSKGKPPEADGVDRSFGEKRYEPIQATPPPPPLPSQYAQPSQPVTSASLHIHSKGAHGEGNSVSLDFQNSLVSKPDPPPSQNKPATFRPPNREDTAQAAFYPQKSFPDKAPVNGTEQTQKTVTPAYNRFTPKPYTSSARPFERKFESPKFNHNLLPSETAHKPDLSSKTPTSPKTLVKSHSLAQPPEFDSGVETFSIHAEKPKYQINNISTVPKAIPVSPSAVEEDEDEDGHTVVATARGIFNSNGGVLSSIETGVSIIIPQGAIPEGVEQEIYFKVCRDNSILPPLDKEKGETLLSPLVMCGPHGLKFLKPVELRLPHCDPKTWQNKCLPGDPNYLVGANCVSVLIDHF
# Sequence of UniProt Q6PJ69 (Q6PJ69 whole entry, looked up): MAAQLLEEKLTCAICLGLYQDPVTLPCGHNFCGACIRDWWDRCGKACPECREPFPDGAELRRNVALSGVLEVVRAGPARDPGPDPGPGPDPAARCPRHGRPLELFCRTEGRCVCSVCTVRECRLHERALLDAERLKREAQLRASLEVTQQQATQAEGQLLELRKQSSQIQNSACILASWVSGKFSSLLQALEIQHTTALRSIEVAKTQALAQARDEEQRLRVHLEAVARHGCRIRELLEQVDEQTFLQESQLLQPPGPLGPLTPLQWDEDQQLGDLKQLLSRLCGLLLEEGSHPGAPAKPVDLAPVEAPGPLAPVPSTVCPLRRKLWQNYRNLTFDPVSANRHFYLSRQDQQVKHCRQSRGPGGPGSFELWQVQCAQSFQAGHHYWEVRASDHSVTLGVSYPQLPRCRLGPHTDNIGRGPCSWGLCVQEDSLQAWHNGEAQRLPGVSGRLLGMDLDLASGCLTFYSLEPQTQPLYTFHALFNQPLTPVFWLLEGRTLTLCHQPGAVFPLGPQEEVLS
# Sequence of UniProt Q5TEJ8 (Q5TEJ8 whole entry, looked up): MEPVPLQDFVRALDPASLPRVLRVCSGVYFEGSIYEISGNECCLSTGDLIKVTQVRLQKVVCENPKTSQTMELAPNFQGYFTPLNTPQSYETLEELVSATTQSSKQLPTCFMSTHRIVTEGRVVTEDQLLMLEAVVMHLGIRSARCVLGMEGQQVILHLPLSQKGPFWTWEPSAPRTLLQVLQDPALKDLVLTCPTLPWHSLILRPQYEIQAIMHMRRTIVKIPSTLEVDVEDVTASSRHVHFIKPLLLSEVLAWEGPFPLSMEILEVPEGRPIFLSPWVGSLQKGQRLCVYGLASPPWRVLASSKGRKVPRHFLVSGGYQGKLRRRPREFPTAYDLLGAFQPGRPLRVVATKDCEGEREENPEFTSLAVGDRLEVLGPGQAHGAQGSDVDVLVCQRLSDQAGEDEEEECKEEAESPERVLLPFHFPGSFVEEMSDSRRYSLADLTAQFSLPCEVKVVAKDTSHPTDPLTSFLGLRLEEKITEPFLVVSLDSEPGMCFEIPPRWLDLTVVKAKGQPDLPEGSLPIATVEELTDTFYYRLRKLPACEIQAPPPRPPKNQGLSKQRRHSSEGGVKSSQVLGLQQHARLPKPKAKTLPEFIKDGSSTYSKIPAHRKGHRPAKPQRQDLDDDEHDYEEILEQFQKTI
# Sequence of UniProt P04818 (P04818 whole entry, looked up): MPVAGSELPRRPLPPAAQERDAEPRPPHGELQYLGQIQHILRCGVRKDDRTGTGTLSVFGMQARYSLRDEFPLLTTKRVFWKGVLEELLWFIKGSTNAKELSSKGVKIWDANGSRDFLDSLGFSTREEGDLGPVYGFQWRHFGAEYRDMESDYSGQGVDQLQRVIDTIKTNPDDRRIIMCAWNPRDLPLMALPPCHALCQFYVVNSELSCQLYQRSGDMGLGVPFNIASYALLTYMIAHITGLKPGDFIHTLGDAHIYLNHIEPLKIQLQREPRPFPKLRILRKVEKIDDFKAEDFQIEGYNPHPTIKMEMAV
# Sequence of UniProt P06753 (P06753 whole entry, looked up): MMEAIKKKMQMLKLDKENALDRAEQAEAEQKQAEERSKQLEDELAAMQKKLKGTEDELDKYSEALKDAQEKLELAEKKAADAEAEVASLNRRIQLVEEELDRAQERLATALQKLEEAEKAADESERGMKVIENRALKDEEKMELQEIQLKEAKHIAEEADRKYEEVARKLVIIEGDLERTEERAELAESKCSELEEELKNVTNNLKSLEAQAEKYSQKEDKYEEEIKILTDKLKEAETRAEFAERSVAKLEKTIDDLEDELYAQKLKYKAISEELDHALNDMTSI
row,Target,log2 fold change
1,UBR4 (UniProt Q5T4S7),0.012 (inactive)
2,THEMIS2 (UniProt Q5TEJ8),0.052 (inactive)
3,TOPBP1 (UniProt Q92547),-0.016 (inactive)
4,TJP1 (UniProt G3V1L9),0.009 (inactive)
5,TJP1 isoform 2 (UniProt Q07157),0.061 (inactive)
6,TRIM65 (UniProt Q6PJ69),0.012 (inactive)
7,TUBB3 (UniProt Q13509),0.008 (inactive)
8,TTI2 (UniProt Q6NXR4),-0.035 (inactive)
9,TXNIP (UniProt Q9H3M7),0.016 (inactive)
10,TBC1D2B (UniProt Q9UPU7),-0.065 (inactive)
11,UBXN6 (UniProt Q9BZV1),0.022 (inactive)
12,TYMS (UniProt P04818),0.012 (inactive)
13,UBR5 (UniProt O95071),-0.018 (inactive)
14,TMEM199 (UniProt Q8N511),-0.046 (inactive)
15,TPM3 isoform 2 (UniProt P06753),-0.009 (inactive)
16,TTI1 (UniProt O43156),0.034 (inactive)
17,TCAF2 (UniProt A6NFQ2),0.007 (inactive)
